According to PubChem BioAssay (EPA / NIEHS):
Activity calls are given as the source filed them. How the source made its calls: active means hit-call score of the fitted dose curve at least 0.9, where 1 is the maximum; inactive means score below 0.9.

Experiments:
Conditions in all cases: primary human HUVEC with PBMC; actives raise or lower the signal
[1] = read-out: Interleukin-1 alpha (IL1a), IL1A (gene 3552); experiment: BSK_LPS_IL1a: BioMAP Diversity Plus: LPS Assay for Interleukin-1 alpha (IL1a) Biomarker Activity (AID 2283080)
How it was run: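 Human umbilical vein endothelial cells co-cultured with peripheral blood mononuclear cells were LPS-stimulated and exposed to test chemicals for 24 h. IL-1 alpha was quantified by ELISA, with bidirectional curve fitting against DMSO as the negative control and baseline.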

[2] = read-out: Monocyte Chemoattractant Protein-1 (MCP1), CCL2 (gene 6347); experiment: BSK_LPS_MCP1: BioMAP Diversity Plus: LPS Assay for Monocyte Chemoattractant Protein-1 (MCP1) Biomarker Activity (AID 2283081);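 on AC50: secreted MCP-1 protein quantified by ELISA in culture supernatant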
How it was run: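 HUVEC plus PBMC co-culture (human primary cells, LPS system) exposed to test chemical for 24 h; MCP-1 measured by ELISA. Bidirectional curve fitting against DMSO baseline; parallel SRB total-protein staining flags overt cytotoxicity.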

[3] = BSK_LPS_PGE2: BioMAP Diversity Plus: LPS Assay for Prostaglandin E2 (PGE2) Biomarker Activity (AID 2283082);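 on AC50: secreted prostaglandin E2 measured by ELISA in LPS-stimulated co-culture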
How it was run: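 HUVEC plus human PBMC co-culture stimulated with LPS; secreted PGE2 quantified by ELISA 24 h after chemical dosing. Activity fitted bidirectionally against DMSO baseline; parallel SRB staining (0.1% SRB after 10% TCA fixation, 560 nm) flags overt cytotoxicity.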

[4] = read-out: Macrophage colony-stimulating factor (MCSF), CSF1 (gene 1435); experiment: BSK_LPS_MCSF: BioMAP Diversity Plus: LPS Assay for Macrophage colony-stimulating factor (MCSF) Biomarker Activity (AID 2283083)
How it was run: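 Human umbilical vein endothelial cells co-cultured with peripheral blood mononuclear cells were exposed to compound for 24 h. M-CSF levels were measured by ELISA, and bidirectional curve fitting used DMSO as the negative control and baseline.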

[5] = read-out: Tissue Factor, F3 (gene 2152); experiment: BSK_LPS_TissueFactor: BioMAP Diversity Plus: LPS Assay for Tissue Factor Biomarker Activity (AID 2283084)
How it was run: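 Human umbilical vein endothelial cells co-cultured with peripheral blood mononuclear cells were dosed and stimulated with LPS. Cell-surface CD142 was quantified by ELISA at 24 h. Activity was fitted bidirectionally against DMSO baseline.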

[6] = read-out: Tumor necrosis factor (Homo sapiens) (UniProt P01375); experiment: BSK_LPS_TNFa: BioMAP Diversity Plus: LPS Assay for Tumour Necrosis Factor alpha (TNFa) Biomarker Activity (AID 2283085);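 on AC50: TNFa protein level quantified by ELISA in the co-culture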
How it was run: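 Human umbilical vein endothelial cells co-cultured with PBMC and stimulated with LPS. TNFa was measured by ELISA 24 h after chemical dosing, fitted bidirectionally relative to DMSO.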

[7] = read-out: Vascular cell adhesion molecule 1 (VCAM1), VCAM1 (gene 7412); experiment: BSK_LPS_VCAM1: BioMAP Diversity Plus: LPS Assay for Vascular cell adhesion molecule 1 (VCAM1) Biomarker Activity (AID 2283086)
How it was run: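 Human umbilical vein endothelial cells co-cultured with PBMC and stimulated with LPS; VCAM-1 measured by ELISA 24 h after dosing. Bidirectional curve fitting against DMSO baseline; cytotoxicity tracked in parallel by SRB total-protein staining.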

CD38, CD38 (gene 952) = experiment: BSK_SAg_CD38: BioMAP Diversity Plus: SAg Assay for CD38 Biomarker Activity (AID 2283087)
How it was run: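 Human HUVEC plus PBMC co-culture stimulated with superantigen; CD38 measured by ELISA 24 h after chemical dosing. Fluorescence read-out, bidirectional fit against DMSO; cytotoxicity tracked in parallel by SRB and Alamar Blue.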

CD40, CD40 (gene 958) = experiment: BSK_SAg_CD40: BioMAP Diversity Plus: SAg Assay for CD40 Biomarker Activity (AID 2283088)
How it was run: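 Human umbilical vein endothelial cells co-cultured with PBMC; CD40 levels measured by ELISA with fluorescence read-out 24 h after chemical dosing. Gain or loss of signal fitted bidirectionally against DMSO baseline.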

CD69, CD69 (gene 969) = experiment: BSK_SAg_CD69: BioMAP Diversity Plus: SAg Assay for CD69 Biomarker Activity (AID 2283089);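 on AC50: cell surface CD69 protein quantified by ELISA with fluorescence detection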
How it was run: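 Values derive from bidirectional fitting relative to DMSO vehicle. Cells: umbilical vein endothelium plus peripheral blood mononuclear cells, treated 24 h before fluorescent ELISA for CD69.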

Measured: AC50

Tumor necrosis factor (Homo sapiens), sequence (P01375 whole entry, looked up): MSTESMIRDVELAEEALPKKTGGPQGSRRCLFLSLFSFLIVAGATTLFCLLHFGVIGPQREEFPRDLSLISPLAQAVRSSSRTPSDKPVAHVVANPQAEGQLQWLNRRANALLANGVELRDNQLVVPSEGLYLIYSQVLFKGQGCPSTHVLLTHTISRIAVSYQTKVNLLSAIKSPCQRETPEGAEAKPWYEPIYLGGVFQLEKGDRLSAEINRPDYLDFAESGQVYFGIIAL

COC(=O)CCCCC(=O)OC
inactive: all assays above

CCCOc1sc(C(=O)N2CCC(c3cc(CN)ccc3F)CC2)c(C)c1Br
active: [1] 8.61 µM | [2] 9.2 µM | [3] 12.5 µM | [4] 10.7 µM | [5] 13.1 µM | [6] 13.4 µM | [7] 7.57 µM | CD38, CD38 (gene 952) 6.1 µM | CD40, CD40 (gene 958) 9.53 µM | CD69, CD69 (gene 969) 8.27 µM

Oc1cc2ccccc2c2ccccc12
active: [1] 7.63 µM | [2] 11.1 µM | [3] 3.34 µM | [4] 7.85 µM | [5] 9.95 µM | [6] 11.6 µM | [7] 9.03 µM | CD38, CD38 (gene 952) 10 µM | CD40, CD40 (gene 958) 9.94 µM | CD69, CD69 (gene 969) 8.99 µM

O=c1c(-c2ccc(O)cc2)coc2cc(O)ccc12
active: [2] 20 µM | [5] 26.5 µM | [7] 20 µM
not listed: [3]
inactive: all other assays above

OC1CCCCC1
inactive: all assays above

CCCCCCCCCCCCN1CCCC1=O
active: [1] 33 µM | [2] 32.9 µM | [4] 32.6 µM | [7] 34.1 µM | CD38, CD38 (gene 952) 31.3 µM | CD40, CD40 (gene 958) 30.9 µM | CD69, CD69 (gene 969) 29.9 µM
inactive: [3] | [5] | [6]

CN1CCN(c2ccccc2/C=C2\SCCN(c3ccc(Cl)c(Cl)c3)C2=O)CC1
inactive: [3] | [4] | [5]
active: [1] 20 µM | [2] 12.1 µM | [6] 20 µM | [7] 13 µM | CD38, CD38 (gene 952) 24.1 µM | CD40, CD40 (gene 958) 20 µM | CD69, CD69 (gene 969) 20 µM

CCCCCCCCCCCCCC[N+](C)(C)C
active: [1] 1.76 µM | [2] 5.01 µM | [4] 5.39 µM | [5] 5.28 µM | [6] 11 µM | [7] 5.64 µM | CD38, CD38 (gene 952) 3.24 µM | CD40, CD40 (gene 958) 2.15 µM | CD69, CD69 (gene 969) 2.53 µM
inactive: [3]

Oc1cccc(O)c1
inactive: all assays above

Nc1cccc2c(N)cccc12
active: [3] 12.9 µM
inactive: all other assays above

CCN(CC)CCNc1ccc(CNC=O)c2sc3ccc(OC)cc3c(=O)c12
active: [1] 11.8 µM | [2] 20 µM | [3] 4.06 µM | [4] 20 µM | [5] 25.5 µM | [6] 17.8 µM | [7] 14.4 µM | CD38, CD38 (gene 952) 26.7 µM | CD40, CD40 (gene 958) 27 µM | CD69, CD69 (gene 969) 24.9 µM

CC(C)(C)CC(C)(C)c1ccc(O)c(-n2nc3ccccc3n2)c1
inactive: all assays above

C=C(C)C(=O)OCCC(F)(F)C(F)(F)C(F)(F)C(F)(F)C(F)(F)C(F)(F)F
inactive: all assays above

O=C(O)c1ccccc1C(c1ccc(O)cc1)c1ccc(O)cc1
inactive: all assays above

c1ccc2cc3c(ccc4ccccc43)cc2c1
active: [5] 0.587 µM
inactive: all other assays above

c1ccc2c(c1)ccc1ccccc12
inactive: all assays above

CCCCCCCCOC(=O)CCCCCCCCC(=O)OCCCCCCCC
inactive: all assays above

O=[N+]([O-])c1ccc(O)cc1
inactive: all assays above

CC(O)CO (stereo not drawn)
inactive: all assays above

N#C[C@@H]1CC(F)(F)CN1C(=O)CNC1CC2CCC(C1)N2c1ncccn1 (stereo partly drawn)
active: [3] 0.939 µM | [4] 2.33 µM | CD38, CD38 (gene 952) 4.4 µM | CD40, CD40 (gene 958) 4.8 µM | CD69, CD69 (gene 969) 4.59 µM
inactive: all other assays above

CC(C)(C)c1cc(C(C)(C)C)c(O)c(C(C)(C)C)c1
active: [5] 20 µM
inactive: all other assays above

CCCCCCCCCCCCCCCS(=O)(=O)Oc1ccccc1
inactive: all assays above

OC1CCC(C2CCCCC2)CC1 (stereo not drawn)
inactive: all assays above

CC#C[C@]1(O)CC[C@H]2[C@@H]3CCC4=CC(=O)CCC4=C3[C@@H](c3ccc(N(C)C)cc3)C[C@@]21C
active: [1] 31.3 µM | [2] 31.5 µM | [4] 12.1 µM | CD38, CD38 (gene 952) 36.6 µM | CD40, CD40 (gene 958) 31.2 µM | CD69, CD69 (gene 969) 31.9 µM
inactive: [3] | [5] | [6]

CC[C@H](C)[C@@H](C(=O)O)n1sc2ccccc2c1=O
active: [1] 25.9 µM | [3] 32.2 µM | [6] 20 µM | [7] 26.5 µM
inactive: all other assays above

Cc1cc(C)c(O)c(C)c1
active: [3] 2.97 µM | [6] 0.352 µM
inactive: all other assays above

ClC1=C(Cl)C(Cl)(Cl)C(Cl)=C1Cl
active: [1] 10.1 µM | [2] 12.3 µM | [3] 11.6 µM | [4] 9.94 µM | [5] 9.9 µM | [6] 18.4 µM | [7] 9.81 µM | CD38, CD38 (gene 952) 7.55 µM | CD40, CD40 (gene 958) 8.3 µM | CD69, CD69 (gene 969) 8.69 µM

CCOC(=O)CC(O)(CC(=O)OCC)C(=O)OCC
inactive: all assays above

c1ccc2c(c1)Cc1ccccc1-2
inactive: all assays above

Cc1oc(-c2ccccc2)nc1CCOc1ccc(C[C@H](Nc2ccccc2C(=O)c2ccccc2)C(=O)O)cc1
active: [1] 20 µM | [2] 16.1 µM | [3] 8.83 µM | [4] 30.6 µM | [5] 31.6 µM | [6] 30.4 µM | [7] 33.1 µM | CD38, CD38 (gene 952) 28.6 µM | CD40, CD40 (gene 958) 30 µM | CD69, CD69 (gene 969) 14.4 µM

C#C[C@]1(O)CC[C@H]2[C@@H]3CCC4=CC(=O)CC[C@@H]4[C@H]3CC[C@@]21C
active: [2] 8.06 µM | [3] 20 µM | [4] 6.38 µM | [6] 4.11 µM | [7] 8.21 µM | CD38, CD38 (gene 952) 7.1 µM | CD40, CD40 (gene 958) 5.45 µM
inactive: [1] | [5] | CD69, CD69 (gene 969)

COc1ccc([N+](=O)[O-])cc1N
inactive: all assays above

CCCCC(CC)COC(=O)CCCCC(=O)OCC(CC)CCCC (stereo not drawn)
active: [6] 3.97 µM
inactive: all other assays above
